Screens from PubChem.
MEKK2mut PB1 HTS: signal of MEK5 binding to mutant human MEKK2 PB1 domain | bead flow cytometry, Alexa488-MEK5 binding to MEKK2 mutant | percent response, % at 10 µM | actives 0.35% (n = 290,000) | AID 1530; in the data active = percent response above about 24%, passing the limit was not always enough
MEKK3 PB1 HTS: modulators (inhibitors or enhancers) of MEK5 binding to human MEKK3 PB1 domain. actives 1.4% (n = 290,000). binding response (% of control), % at 10 µM. Q99759. AID 1529. bead-based flow cytometry, Alexa488-MEK5 binding to MEKK3; actives lie on both sides; 0 = blocked by unlabeled MEK5, 100 = vehicle;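 active = binding response more than 3 SD above or below the average of its plate-row segment, actives on both sides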;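 note: Alexa488 bead fluorescence after subtracting the streptavidin-only scavenger bead signal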
PREPL inhibitor: inhibitors of human prolyl oligopeptidase-like enzyme PREPL; recombinant PREPL, fluorescence polarization activity-based probe; inhibition, % at 5.96 µM; Q4J6C6; actives 0.68% (n = 320,000); AID 2751; in the data active = inhibition above about 43%;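 note: 0% = enzyme with DMSO and 100% = wells lacking enzyme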
ATG4B inh: ATG4B (human) cysteine protease inhibition; Q9Y4P1; ATG4B cleavage of LC3-PLA2, NBD-HPC fluorescence, 1 h; inhibition, % at 8.33 µM; actives 0.51% (n = 340,000); in the data active = inhibition above about 40%
UBC13 polyUb: blocks human UBC13 polyubiquitin chain formation. TR-FRET. inhibition, % at 20 µM. AID 485273. actives 0.47% (n = 330,000). P61088; in the data active = inhibition above about 45%, passing the limit was not always enough
Target sequence (P61088 whole entry, looked up): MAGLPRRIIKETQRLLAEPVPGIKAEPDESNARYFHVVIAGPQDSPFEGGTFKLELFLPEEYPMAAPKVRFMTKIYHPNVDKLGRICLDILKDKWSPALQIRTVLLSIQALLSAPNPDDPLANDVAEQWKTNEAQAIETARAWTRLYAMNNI
MEKK2wt PB1 HTS: raises or lowers MEK5 binding to wildtype human MEKK2 PB1 domain; AID 1531; bead flow cytometry, Alexa488-MEK5 binding to MEKK2 WT; actives lie on both sides; binding response (% of control), % at 10 µM; actives 1.1% (n = 290,000); in the data active = binding response below about 67% or above about 130%
Casp3 UBC13 ctr: counter-screen for UBC13 inhibitors: human caspase-3 inhibition; shares compounds with UBC13 polyUb; Recombinant caspase-3, Caspase-Glo 3/7 luminescence, 60 min; inhibition, % at 20 µM; actives 4% (n = 1,400); AID 488856;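 active = mean inhibition across replicates above about 26%, limit read from the data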;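 note: plate controls were DMSO with caspase-3 for no effect and DMSO wells lacking enzyme for full effect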
UBC13 conf: human UBC13 polyubiquitin inhibition, confirmed. shares compounds with UBC13 polyUb. UBC13 polyubiquitination, TR-FRET, biochemical. inhibition, % at 10 µM. actives 68% (n = 1,400). AID 488859; in the data active = inhibition above about 45%
* hit, by the source's call; ? = inconclusive; / = no result given. Compounds with a hit are over-represented: about 3.1% of the library has one in this group of screens.

SMILES	MEKK2mut PB1 HTS	MEKK3 PB1 HTS	PREPL inhibitor	ATG4B inh	UBC13 polyUb	MEKK2wt PB1 HTS	Casp3 UBC13 ctr	UBC13 conf
Cc1c(Cl)cccc1NC(=S)NCCc1ccc(S(N)(=O)=O)cc1	12	104	-2	22	3	106	/	/
COC(=O)[C@H](Cc1ccccc1)NC(=O)NCc1cccs1	13	104	18	6	-4	105	/	/
CCOc1ccc(N(C(=O)c2snc(C(N)=O)c2N)C(CC)C(=O)NC2CCCC2)cc1 (stereo not given)	-3	102	-1	14	78*	99	3	82*
C#CCOCCOCCOCCNc1nc(N2CCN(C(=O)[C@H](CCCCN)n3cc([C@@H](N)CC(N)=O)nn3)CC2)nc(N2CCN(C(=O)[C@H](CCCCN)n3cc([C@@H](N)CC(N)=O)nn3)CC2)n1	/	/	12	9	108*	/	-2	111*
Cc1sc2ncnc(N)c2c1C	-18	68	-18	1	61*	75	-7	49*
CCC(=O)NC(=S)NNC(=O)c1ccc(NC(=O)c2ccccc2)cc1	-7	97	-4	-3	71*	100	12	91*
CCOc1cc2c(C#N)c(N3CCNCC3)nc(N)c2c(N)n1	3	102	31	-2	63*	109	24	105*
Cc1ccc2[nH]c(O)c(N=NC(N)=S)c2c1	5	96	-8	-4	79*	96	-2	96*
COc1ccccc1NC(=O)c1c(N=Cc2cccc([N+](=O)[O-])c2)cnn1C	11	107	19	3	77*	104	-2	86*
Cn1c(=NC(=O)CS(=O)(=O)c2ccccc2)sc2ccccc21	/	/	-15	-4	0	/	/	/
CCOc1ccc(OCC(=O)OCC(=O)NNC(=O)c2ccc([N+](=O)[O-])cc2)cc1	/	/	-1	4	-6	/	/	/
Cc1ccc([C@@H]2[C@@H]3C(=O)N(C)C(=O)[C@@H]3[C@@H]3C(=O)Nc4ccccc4C(=O)N23)cc1	-1	104	16	-2	-2	103	/	/
Cc1sc(N)nc1-c1ccc2c(c1)OCCO2	12	103	-3	3	-6	105	/	/
CC(NC(=O)C1CCN(C(=O)Nc2ccccc2)CC1)c1ccccc1 (stereo not given)	/	/	1	-2	-4	/	/	/
COc1ccc(CCNC(=O)Cn2c(=O)n(-c3ccc(C)c(F)c3)c(=O)c3sccc32)cc1OC	1	97	13	-2	49*	105	0	46*
Clc1ccc(CN2CCCCCC2)cc1	4	103	14	-10	3	109	/	/
O=C(COC(=O)c1ccco1)NCCc1ccc(Cl)cc1	/	/	1	-3	-2	/	/	/
O=C(COC(=O)c1ccc(Cl)cc1O)Nc1cccnc1Cl	-5	98	0	1	17	85	/	/
CC(C)c1csc(CN2CCCC(CNC(=O)c3cccc4ccccc34)C2)n1 (stereo not given)	4	103	6	7	0	108	/	/
C=CCCCCCCCCC(=O)N1CCN(c2cc3c(cc2F)c(=O)c(C(=O)O)cn3CC)CC1	-1	100	14	-11	47*	97	-2	16
O=S(=O)(c1cccc2cccnc12)N1CCCCC1	5	104	2	0	7	105	/	/
O=[N+]([O-])c1c(-c2cn[nH]c2)n[nH]c1-c1cn[nH]c1	3	107	1	-2	56*	100	4	53*
O=C(Nc1c2c(nn1-c1ccccc1)CS(=O)C2)c1ccc2c(c1)OCO2 (stereo not given)	1	102	1	2	-6	102	/	/
CC(=O)NCCNc1nc2c(-c3cccc(C(F)(F)F)c3)nnn2c2ccccc12	6	102	5	0	?	103	/	/
COc1ccc(S(=O)(=O)NCC2CCCN(Cc3cccc(C(C)=O)c3)C2)cc1 (stereo not given)	-4	96	2	-5	0	96	/	/
Cc1onc(-c2ccccc2)c1C(=O)Nc1cccc2nsnc12	-2	100	5	-10	49*	102	1	45
